# Source: PubChem
# A selection: hits, their analogues and other compounds. The true share with any hit is near 21%.
# Pf growth 96h: Primary qHTS for delayed death inhibitors of the malarial parasite plastid, 96 hour incubation; P. falciparum luciferase reporter growth, 96 h; Potency, µM (top dose mostly 28.7 µM), without a hit: at the top dose activity change, negative = inhibition, usual class: inhibitors; hit rate 6.9% among 320,000; AID 504834, 2011; active = well fitted inhibition curve with a large enough effect; inconclusive = small, poorly fitted or top-dose-only effect, or another doubt; inactive = no such curve, though single readings can be large or run the other way; note: potency is the fitted concentration of half-maximal effect; % is set by controls: 0 for no effect and ±100 for the full control effect
#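 Infected RBCs, 2% Hct / 0.05% parasitemia final; luciferase-reporter P. falciparum; cpd 96 h, 37 C, 5% CO2; luciferase detection reagent; luminescence.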
# SARS PLpro yeast: qHTS of Yeast-based Assay for SARS-CoV PLP. Potency, µM (top dose mostly 32.9 µM), without a hit: top-dose activity, positive = growth rescue, hits mostly activators. S. cerevisiae expressing SARS-CoV PLpro, growth rescue. hit rate 0.19% among 330,000; note: potency is the fitted concentration of half-maximal effect; 0% is about no effect; nearly all actives have a fitted effect of over 55% in size
# Cycloheximide cs: Cycloheximide Counterscreen for Small Molecule Inhibitors of Shiga Toxin. cell reporter, cycloheximide protein synthesis inhibition counterscreen. max response, %. hit rate 12% among 300,000; in the data active = max response mostly above about 13%, no sharp cut-off; inactive = mostly below about 14%; note: read at 38.3 µM for the half of the compounds with a filed dose; 0% is about no effect
# NS1 inh: qHTS Assay for Inhibitors of Influenza NS1 Protein Function. Potency, µM (highest dose often 46.1 µM), for inactives: at the top dose activity, positive = more growth. hit rate 0.4% among 270,000; note: potency is the fitted concentration of half-maximal effect; actives are rising curves; nearly all actives have a fitted effect of over 50% in size
#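 In this qHTS, NS1 from influenza A is expressed in budding yeast, where it slows growth. Cells are switched from glucose to 2% galactose medium (pH 6.0, -URA), treated with compound, and growth recovery is read at OD600.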
# Pf growth 48h: Primary qHTS for delayed death inhibitors of the malarial parasite plastid, 48 hour incubation. hit rate 5.9% among 310,000. AID 504832, 2011. Potency, µM (highest dose often 28.7 µM), without a hit: at the top dose activity change, negative = inhibition, hits mostly inhibitors. P. falciparum luciferase growth in erythrocytes, 48 h; active = well fitted inhibition curve with a large enough effect; inconclusive = small, poorly fitted or top-dose-only effect, or another doubt; inactive = no such curve, though single readings can be large or run the other way; note: potency is the fitted concentration of half-maximal effect; % is set by controls: 0 for no effect and ±100 for the full control effect
#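 In quantitative HTS format, infected erythrocytes bearing luciferase-reporter parasites were treated for a single generation at 37 C. Luminescence after adding detection reagent served as the growth measure.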
# Shiga inhibitor: A qHTS for Small Molecule Inhibitors of Shiga Toxin | Vero cells, Shiga toxin protein synthesis inhibition reporter | inhibition, % at 38.7 µM | hit rate 9.2% among 290,000 | AID 2315, 2010; in the data active = inhibition mostly above about 28%, no sharp cut-off; inactive = mostly below about 43%; note: 0% is about no effect
# * marks the source's active call; other numbers are inactive results; i = inactive; u = inconclusive; x = not tested or not shown; [ ] = dose if it differs, or a comment. Unless noted, calls come from the whole dose curve.
SMILES,Pf growth 96h,SARS PLpro yeast,Cycloheximide cs,NS1 inh,Pf growth 48h,Shiga inhibitor
Cn1cccc1C(=O)OCC(=O)N1CC(=O)Nc2ccccc21,-21%,1%,-3,x,u,-4
O=c1[nH]cnc2onc(-c3ccc(F)cc3)c12,u,-2%,-7,-6%,x,14
COC(=O)c1ccc(CNC(=O)c2ccc3c(c2)OCCO3)cc1,20%,-8%,19*,13%,9%,63
Cc1cc(C(=O)Nc2nc(C)c(C(=O)N(C)C)s2)ccc1[N+](=O)[O-],u,-6%,34*,-1%,179%,54*
O=C1C(Cl)=C(N2CCN(Cc3ccccc3)CC2)C(=O)N1Cc1ccccc1,-4%,-5%,1,-14%,u,-13
CC(C)Cc1nnc(NC(=O)CCC(=O)N2CCN(c3ccc(F)cc3)CC2)s1,-6%,2%,-2,-2%,-21%,-10
COc1ccc(-c2c(C#Cc3ccsc3)c3cc(-c4cccc5[nH]ccc45)ccc3n2C)cc1,2.3µM*,-8%,x,x,1.3µM*,x
Cc1cccc(Nc2nc(N)nc(CCl)n2)c1C,1.5µM*,4%,53*,5%,u,59*
C[C@H]1O[C@@H](O[C@H]2[C@@H](O)C[C@H](O[C@H]3[C@@H](O)C[C@H](O[C@H]4CC[C@@]5(C)[C@H](CC[C@@H]6[C@@H]5CC[C@]5(C)[C@@H](C7=CC(=O)OC7)CC[C@]65O)C4)O[C@@H]3C)O[C@@H]2C)C[C@H](O)[C@@H]1O,4.1µM*,3%,-7,-7%,u,-23
CCOc1ccccc1C(=O)NCC(=O)OCC(=O)c1c(N)n(C)c(=O)n(C)c1=O,x,0%,x,x,x,x
O=C(CSc1ccc(Cl)cc1)OCC(=O)N1CCN(c2ccccc2)CC1,23%,-1%,x,x,1%,x
CN(C(=O)CSc1n[nH]c(-c2cccs2)n1)C1CCS(=O)(=O)C1 (stereo not given),-5%,3%,x,x,0%,x
Cc1c(C(N)=O)sc2ncn(CC(=O)N3CCC(C)CC3)c(=O)c12,x,-1%,-2,5%,-2%,6
S=C(Nc1ccc(Nc2ccccc2)cc1)N1CCN(c2ncccn2)CC1,-14%,0%,6,0%,-6%,-7
CC(=O)/C=C(\C)Nc1ccc(-c2cnc(-c3ccccc3)o2)cc1,155%,u,83*,-74%,114%,130*
O=C1c2ccccc2NC2CCCCC12 (stereo not given),3%,-41%,-3,-112%,1.9µM*,-3
O=S(=O)(c1cccs1)N1CN(Cc2ccc(Cl)cc2)c2nc3ccccc3nc21,u,4%,15*,-3%,u,10
COC(=O)c1cn(NC(=O)c2cnccn2)c(=O)c2ccccc12,-10%,u,-2,-140%,9.3µM*,-17
O=C(Nc1cccc(C(F)(F)F)c1)C12CC3CC(CC(C3)C1)C2,-7%,-25%,1,2%,13µM*,14
COCC(=O)N1CCCC(CNS(=O)(=O)c2ccc(OC)cc2)C1 (stereo not given),10µM*,-1%,3,-3%,0%,-5
c1ccc(-c2nnc3ccc(N4CCCC4)nn23)cc1,1µM*,-9%,-2,2%,-2%,8
CCN(C(=O)CSc1nc2ccccc2c(=O)n1CCOC)C1CCS(=O)(=O)C1 (stereo not given),3%[5.75 µM],0%,-3,x,-23%,-14
CCOCCCNC(=S)NNC(=O)CCn1nc(C)c(Br)c1C,x,-13%,-5,-3%,3%,-7
CCN1C(=O)CC(N2CCN(CC(=O)NC(C)C)CC2)C1=O (stereo not given),1%,0%,-3,-2%,u,-11
Cc1ccccc1OCCC(=O)OCC(=O)NCCc1ccccc1,21%,-5%,x,x,0%,x
SMILES,Pf growth 96h,SARS PLpro yeast,Cycloheximide cs,NS1 inh,Pf growth 48h,Shiga inhibitor
O=C(c1ccco1)N1N=C(c2cccs2)CC1c1cc([N+](=O)[O-])ccc1O (stereo not given),u,18%,10,-4%,5%,-2
Cc1ccc(C)c(S(=O)(=O)N2CCN(C(=O)CSc3ccccc3F)CC2)c1,15µM*,-1%,-3,1%,u,-3
CCOc1ccc(CNc2ccc(S(N)(=O)=O)cc2)cc1,-36%[5.75 µM],0%,1,3%,16%,2
S=C(Nc1cccc2ccccc12)N1CCN(c2ncccn2)CC1,u,8%,24*,-2%,58%,44
C/C(=N\Nc1ccc(Cl)c(C(=O)O)c1)c1cccc2ccccc12,1%,-1%,12*,9%,24%,45
O=C(CSc1nc2ncccc2[nH]1)NC1CCCCC1,6%,-1%,4,7%,2%,-5
Cn1c(N)c(C(=O)CSc2nnc(C3CC3)n2-c2ccccc2)c(=O)n(C)c1=O,u,0%,x,x,u,x
Cc1cc(C)c2oc(C(=O)N(Cc3ccc(F)cc3)C3CCS(=O)(=O)C3)cc(=O)c2c1 (stereo not given),-7%,-3%,-4,-15%,u,10
O=C(CSc1nnnn1C1CC1)N1CCN(c2ccccc2F)CC1,-2%,11%,x,x,40%,x
CCc1ccc(-c2cn3nc(-c4ccccc4)cnc3n2)cc1,64%,-2%,25*,-1%,43%,64*
Cc1ccc2nc(-c3ccncc3)c(NC3CCCCC3)n2c1,2%,2%,-1,x,0%,-6
C=CCNC(=O)c1onc(CSc2ccc(F)cc2)c1C(=O)NCCOC,58%,8%,-2,-11%,8%,-4
CC(C)Oc1cccc(-c2cc(C(=O)N3CCN(c4ncccn4)CC3)c3ccccc3n2)c1,9.3µM*,2%,43*,2%,x,68*
Cn1ncc2cc(NC(=S)NC(=O)c3ccccc3)ccc21,77%,3%,43*,-12%,98%,86*
COC(=O)c1cccc(CSc2nc3ccccc3[nH]2)c1,u,-25%,39*,-25%,225%,92*
Cc1ccc(NC(=O)c2cccc(OC(F)F)c2)c(OC(F)F)c1,54%,1%,16,4%,23%,17
Cc1ccc(Cl)c(Cn2cnc3c(cnn3C(C)(C)C)c2=O)c1F,u,-2%,x,x,u,x
COCCCC1CCN(C(=O)C2CCC(=O)N(CCc3ccccc3)C2)CC1 (stereo not given),-20%,7%,46*,-4%,u,56*
CCOC(=O)C1=C(Nc2ccc(C)cc2)CC(C)(O)C(C(=O)OCC)C1c1ccccc1 (stereo not given),13µM*,12%,7,u,12µM*,-9
COc1cc(/C=N/n2c(C3CCCCC3)n[nH]c2=S)ccc1O,15%,-2%,4,1%,27%,-9
Cc1c(C)c2c(OCC(=O)Nc3cccnc3)cc3c(c2oc1=O)CCC(C)(C)O3,4.1µM*,-1%,-2,-13%,u,-7
COCCNc1oc(-c2ccc(C)cc2)nc1C#N,u,-4%,23*,-6%,114%,66
COc1ccc(OCc2cc(C(=O)N3CCN(CC(=O)N(C)C)CC3)no2)c(Cl)c1,u,1%,23*,-6%,1%,3
CCc1ccc(N2C(=O)Cc3c2nc(N)c(C#N)c3N)cc1,x,-7%,23*,16%,153%,114*
